# NADH coupling = inhibitors of enzymes used to reach an NAD/NADH endpoint | coupled PK/LDH NADH assays, four targets | IC50, µM (series often up to 10 µM) | 65,000 tested, 0.02% active | AID 774;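 active = single-dose screening hits from any of four coupled enzyme assays that gave an IC50 when retested across doses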;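 note: the DPM-DC format reads NADH fluorescence rather than 340 nm absorbance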
# A340 absorber = compounds absorbing at 340 nm; compound absorbance at 340 nm, fold over control; fold change at 10 µM; 65,000 tested, under 10 active; AID 708;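 active = at 10 µM dose, initial 340 nm absorbance at least 2 fold that of control wells; inactive = change under 2 fold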;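 note: initial absorbance extrapolated from kinetic A340 decline of NADH oxidation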
# PMK inhibit = S. pneumoniae PMK inhibition. 65,000 tested, 0.49% active. inhibition, % at 10 µM. purified PMK, PK/LDH-coupled NADH absorbance 340 nm;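 active = top-ranked compounds by inhibition in the single 10 µM screen, taking a fixed number of the strongest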
# Spn DPM-DC inh = inhibitors of Streptococcus pneumoniae diphosphomevalonate decarboxylase; purified DPM-DC, PK/LDH coupled NADH fluorescence; calls only at 10 µM; 65,000 tested, 0.49% active; AID 556;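 active = the 320 compounds with the highest percent inhibition in the single-dose primary screen, excluding strongly autofluorescent ones, cut at about 32% in these data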;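 note: kinetic rate of NADH fluorescence loss reporting ADP formed by the decarboxylase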
# MK inhibit = inhibitors of Streptococcus pneumoniae mevalonate kinase | 65,000 tested, 0.48% active | inhibition, % at 10 µM | purified MK, PK/LDH-coupled NADH absorbance 340 nm | AID 555;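 active = ranked among the strongest by inhibition in the single 10 µM screen, a fixed top-ranked set picked for dose follow-up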
# Fluor 339 460 = intrinsic fluorescence of library compounds, ex339/em460 – biochemical, MLSMR library, data from DPM-DC assay, artefact control, profiling panel; compound autofluorescence, ex339/em460 nm, NADH buffer; stronger effect = higher value; 1 = no-compound wells, NADH background; fluorescence fold increase at 10 µM; 65,000 tested, 5.5% active;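 active = at 10 µM, mean starting fluorescence two-fold or more over control wells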;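 note: signal is the first read of a kinetic run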
# A number is an active result; . = inactive; / = no result given; + = active, no number; [ ] = another dose, or the depositor's remark. Rows were chosen to be rich in hits. Some 6.3% of all compounds tested hit in one or more screens of this group.
SMILES,NADH coupling,A340 absorber,PMK inhibit,Spn DPM-DC inh,MK inhibit,Fluor 339 460
Cc1ccc(-n2c(=O)cc(NCc3cccnc3)[nH]c2=O)cc1,.,.,.,.,.,.
CC(=O)Nc1ccc(S(=O)(=O)N2CCN(c3cc(C)nc4ccccc34)CC2)cc1,.,.,.,.,.,.
O=C(c1cncc(Br)c1)N1CCN(c2ccc(N3CCOCC3)nn2)CC1,.,.,.,/,.,2.1
CCOc1ccc2[nH]c(=O)c(CN(Cc3ccc(C)cc3)C(=O)N3CCCC3)cc2c1,.,.,.,.,.,2.6
O=C(CSc1nc2sc3c(c2c(=O)n1-c1ccccc1)CCCC3)NCc1ccco1,.,.,.,.,.,.
CCOc1nc(SCCOc2ccccc2)nc(N(C)C)n1,.,.,.,.,.,.
O=S(=O)(c1ccccc1)c1nc(-c2ccco2)oc1N1CCOCC1,.,.,.,.,.,.
CN1CC(=O)NC1=NC(=O)c1ccc(Cl)c(S(=O)(=O)N2CCCCCC2)c1,.,.,28,.,.,.
CCNC(=O)c1cc2c(=O)n3cccc(C)c3nc2n(CCc2ccccc2)c1=N,.,.,.,/,.,2.26
CCN(CC)CCNC(=O)C1c2cc(OC)c(OC)cc2C(=O)N2CCc3ccccc3C12 (configuration not stated),.,.,.,.,.,.
CCOC(=O)c1[nH]c2ccc(OCC)cc2c1NC(=O)CN1CCCC(C)C1 (configuration not stated),.,.,.,/,.,3.9
CCN(CC)CCNC(=O)CCCCn1c(=S)[nH]c2c([nH]c3ccc(OC)cc32)c1=O,.,.,.,.,42,.
COc1ccc2cc(CN(CC3COCCO3)S(=O)(=O)c3ccccc3)c(=O)[nH]c2c1 (configuration not stated),.,.,.,.,.,.
COc1cccc(OC)c1OCCCc1c(C)n[nH]c1C,.,.,.,.,.,.
COC(=O)c1cc(NS(=O)(=O)c2ccc(OC)c(OC)c2)ccc1Cl,.,.,.,.,.,.
CCOC(=O)N1CCN(Cc2nc3c(c(=O)n(C)c(=O)n3C)n2CCCc2ccccc2)CC1,.,.,.,.,.,.
Cn1c(=O)c2c(nc(SC3C(=O)CC(C)(C)CC3=O)n2C)n(C)c1=O,.,.,.,.,.,.
N#Cc1c2c(c(NCCN3CCOCC3)n3c1nc1ccccc13)CCCC2,.,.,.,.,.,.
CC(=O)Nc1nc2ccccc2n1CCN1CCOCC1,.,.,.,.,.,.
CCOc1ccc(-c2nnc(-c3ccco3)o2)cc1OCC,.,.,.,/,.,3.7
COc1ccc(NC(=O)c2cccc(NC(=O)C3C4CC5OC(=O)C3C5C4)c2)c(OC)c1 (configuration not stated),.,.,.,.,.,.
Cc1cc(C)n2cc(CSc3ncccc3C(=O)O)nc2n1,.,.,.,/,.,4.96
Cc1cccc(N(C)C(=O)c2cc3cc4ccc(C)cc4nc3o2)c1,.,.,.,.,.,.
COc1cc(OC)cc(-c2nnc(Nc3nc4c(F)cccc4s3)o2)c1,.,.,.,/,.,3.41
CCOc1ccc(-c2nc(C#N)c(N3CCN(CC)CC3)o2)cc1,.,.,.,/,.,2.4
SMILES,NADH coupling,A340 absorber,PMK inhibit,Spn DPM-DC inh,MK inhibit,Fluor 339 460
COC(=O)C1=C(C)OC(N)=C(C#N)C1c1ccccc1F (configuration not stated),.,.,.,.,.,.
Cc1cccn2c(=O)c3cc(C#N)c(=N)n(Cc4ccncc4)c3nc12,.,.,.,.,.,.
CCN1CCN(c2cc(C)c3cc(NC(=O)Cc4ccc(OC)c(OC)c4)ccc3n2)CC1,.,.,.,/,.,2.1
O=c1[nH]c2cc3c(cc2cc1CN(CCCO)Cc1nnnn1Cc1ccc(F)cc1)OCO3,.,.,.,+,.,3.1
O=C(NCCN1CCOCC1)c1cc2c(=O)n3ccccc3nc2n1Cc1ccccc1,.,.,.,/,.,3.9
COc1ccc2oc(=O)c(C(=O)NCC3CCCO3)cc2c1 (configuration not stated),.,.,.,/,.,5.11
Cc1nc2n(n1)C(c1ccccc1)C1=C(CC(c3ccco3)CC1=O)N2 (configuration not stated),.,.,.,.,.,.
O=c1nc(-c2ccccc2)cc(-c2ccccc2)[nH]1,.,.,.,/,.,2.2
O=C(CSc1nnc(CNC(=O)c2cccs2)o1)Nc1cccc(C(F)(F)F)c1,.,.,.,.,.,.
CCc1ccc(OCC(=O)Nc2ccc(-c3nc4ccccc4o3)c(O)c2)cc1,.,.,.,/,.,2.2
COc1ccc2[nH]c3c(NCCN4CCCCC4)ncnc3c2c1,.,.,.,/,.,3.7

# From PubChem BioAssay
